This is a sample that favours compounds with a hit; in the whole collection about 10% have one here.
3T3 cytotox: Cytotoxic Profiling in NIH 3T3 Cell Line of Diverse Libraries Using Quantitative High-Throughput Screening; NIH 3T3 viability, CellTiter-Glo ATP luminescence, 48-72 h; Potency, µM (titrated, usually from 96.7 µM), most hits filed as inhibitors; 94,000 compounds, 4.3% hits; further: nearly all actives have a fitted effect of over 55% in size
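Cytotoxicity was measured by CellTiter-Glo ATP luminescence after 48 or 72 h compound exposure at 37 °C. Mouse NIH 3T3 fibroblasts were seeded at 400 cells/well and dosed by 23 nL pin transfer.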
FLuc inh: Firefly luciferase inhibition profiling of diverse chemical library using quantitative high-throughput screening; Luciferin 4-monooxygenase (Photinus pyralis), P08659; purified P. pyralis luciferase, luminescence, biochemical; Potency, µM (highest dose often 115 µM), usual class: inhibitors; 76,000 compounds, 2.5% hits; AID 1347043, 2019; further: nearly all actives have a fitted effect of over 65% in size
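Purified P. pyralis luciferase (10nM final) in 50mM Tris acetate pH 7.5, 10mM Mg acetate, 0.01% Tween-20, 0.05% BSA with 10uM D-luciferin and 10uM ATP. Compounds titrated qHTS. Luminescence imaged on CCD.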
HEK293 tox: Cytotoxic Profiling in HEK 293 Cell Line of Diverse Libraries Using Quantitative High-Throughput Screening; HEK 293 viability, ATP luminescence (CellTiter-Glo), 48-72 h; Potency, µM (doses to about 115 µM), hits mostly inhibitors; 94,000 compounds, 6.6% hits; AID 1345083, 2018; further: nearly all actives have a fitted effect of over 60% in size
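Viability of HEK 293 cells, plated at 250 cells/well, was judged by cellular ATP after compound treatment for 48 or 72 hr. Luminescence was imaged 10 min after CellTiter-Glo addition at room temperature.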
hNpr1 antagonist: Natriuretic polypeptide receptor (hNpr1) antagonism - Primary qHTS; 76,000 compounds, 1.6% hits; Potency, µM (highest dose often 46.3 µM), hits mostly inhibitors; HEK293 hNpr1 GloSensor cGMP, ANP-stimulated luminescence; calls by dose curve; further: nearly all actives have a fitted effect of over 60% in size
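HEK293 cells stably expressing human Npr1 and cGMP GloSensor pGS-40F, loaded 2 h with 2% GloSensor reagent, given compound 30 min at room temperature. Luminescence read before and 20 min after 0.1 nM hNppA.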
GPT2 inh: Primary qHTS assay for inhibitors of Glutamate pyruvate transaminase 2 (GPT2); Recombinant GPT2, coupled pyruvate oxidase/HRP Amplex Red fluorescence; Potency, µM (top dose mostly 57.7 µM), hits mostly inhibitors; 100,000 compounds, 0.25% hits; AID 1671188, 2021; further: nearly all actives have a fitted effect of over 60% in size
Target sequence (Q8TD30 whole entry, looked up): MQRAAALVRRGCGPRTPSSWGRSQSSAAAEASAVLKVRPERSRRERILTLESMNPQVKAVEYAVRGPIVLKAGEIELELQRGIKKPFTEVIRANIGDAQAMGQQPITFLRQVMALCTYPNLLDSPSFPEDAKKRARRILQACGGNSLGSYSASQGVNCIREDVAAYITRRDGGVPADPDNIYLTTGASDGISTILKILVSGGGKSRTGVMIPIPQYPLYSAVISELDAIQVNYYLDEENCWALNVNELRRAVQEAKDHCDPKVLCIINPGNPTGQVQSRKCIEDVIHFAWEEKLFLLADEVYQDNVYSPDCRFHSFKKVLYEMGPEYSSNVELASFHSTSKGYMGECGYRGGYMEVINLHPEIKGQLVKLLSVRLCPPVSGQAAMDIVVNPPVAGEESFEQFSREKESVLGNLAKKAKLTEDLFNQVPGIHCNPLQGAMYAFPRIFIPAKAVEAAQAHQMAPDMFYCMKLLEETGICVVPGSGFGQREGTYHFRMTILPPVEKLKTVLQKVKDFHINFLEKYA
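Inhibition is scored from Amplex Red fluorescence generated when pyruvate oxidase and HRP act on pyruvate released by GPT2. Reactions contain 10ng/uL enzyme, 250uM a-KG and 2mM L-alanine and run 30 min at room temperature.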
Of the large screens only hits and unclear results are named; the others gave an inactive call; ! = not active in a repeat. Unless noted, the call rests on the fitted dose curve; in most records, active means well fitted curve in the direction sought with a large enough effect; inconclusive means small, poorly fitted or top-dose-only effect, or another doubt; inactive means no such curve, though single readings can be large; an effect the other way counts as inactive or inconclusive.

O=C(Nc1ccc(Cl)cc1)N1CCc2nc(C3CC3)nc(-c3ccc(Cl)cc3)c2C1	3T3 cytotox inconclusive, HEK293 tox 28.2µM
O=C(NC1CCN(Cc2ccc(-c3ccsc3)cc2)C1)c1cccc(Cl)c1 (stereo not given)	3T3 cytotox inconclusive, HEK293 tox 45µM (no result: FLuc inh, hNpr1 antagonist)
O=C(N[C@H]1CO[C@H]2[C@@H]1OC[C@@H]2Nc1nccc(-c2cccc(F)c2)n1)C1CC1	none
Cc1noc2c(-c3cccnc3NCCCn3ccnc3)cc(-c3ccccc3)nc12	3T3 cytotox inconclusive, HEK293 tox 71µM
CC(C)CC1=NS(=O)(=O)c2cc(NC(=O)C3CCC3)ccc2N1c1ccccc1	3T3 cytotox inconclusive, HEK293 tox inconclusive
O=C(NCCc1ccncc1)C1CN(C(=O)c2c(F)cccc2F)CC12CCOCC2 (stereo not given)	none
Cc1cc(C)c2c(C(=O)N3CCN(C)C4(CCN(C)CC4)C3)cc(C)nc2c1	none
COc1ccc(Nc2ccnc(N3CCN(C(=O)NC4CCCC4)CC3)n2)cc1	3T3 cytotox inconclusive, HEK293 tox 44.7µM (no result: FLuc inh, hNpr1 antagonist)
Cn1nc(C(=O)NC2CCCc3c2[nH]c2ccccc32)c2ccccc2c1=O (stereo not given)	3T3 cytotox inconclusive, HEK293 tox 35.5µM
CC(C)(C)C(=O)N1CCN(C(=O)c2nc3cccnc3n(C3CC3)c2=O)CC1	none (no result: FLuc inh, hNpr1 antagonist)
CCOc1ccccc1C(=O)N1CCN(c2cc(C(F)(F)F)nc(C)n2)CC1	3T3 cytotox inconclusive, HEK293 tox inconclusive
O=C(c1ccc(F)c(F)c1)N1CCCC(n2cc(-c3nc(-c4ccccc4)no3)nn2)C1 (stereo not given)	3T3 cytotox inconclusive, FLuc inh inconclusive, HEK293 tox 44.7µM, hNpr1 antagonist 11.2µM
FC(F)(F)c1ccc(CN2CC[C@H](c3nc4ccccc4[nH]3)C2)cc1	3T3 cytotox 28.2µM, HEK293 tox 35.5µM, hNpr1 antagonist inconclusive
O=C(NC1CCCCCC1)c1cn2cc(-c3ccc(F)cc3)sc2n1	3T3 cytotox inconclusive (no result: FLuc inh, hNpr1 antagonist)
CC1(c2cccnc2)N(Cc2ccccc2)C(=O)OC12CCN(C(=O)COc1ccccc1)CC2 (stereo not given)	3T3 cytotox 31.6µM
COc1ccc([C@@H](NC(=O)CN2CCCCCC2=O)C2CC(O)C2)cc1F (stereo not given in full)	none
CCN1C(=O)C2(CCN(S(=O)(=O)c3cccc(OC)c3)CC2)c2ccccc21	3T3 cytotox inconclusive, HEK293 tox inconclusive
CCOc1ccccc1C(=O)Nc1cccc(-c2nnc3n2CCCC3)c1	3T3 cytotox 40µM, HEK293 tox inconclusive
C=CCOc1c(OC)ccc2c1CN(C1CCCC1)C(=O)CCN2CC(O)Cc1ccccc1 (stereo not given)	3T3 cytotox inconclusive, HEK293 tox 45µM (no result: FLuc inh, hNpr1 antagonist, GPT2 inh)
COc1ccc(Nc2ccnc(N3CCN(C(=O)c4ccc(C(F)(F)F)cc4)CC3)n2)cc1	3T3 cytotox inconclusive, HEK293 tox 35µM (no result: FLuc inh, hNpr1 antagonist)
Cc1ccc(C(=O)CCc2nc(C3CC(=O)N(C4CCCCC4)C3)no2)cc1 (stereo not given)	3T3 cytotox inconclusive, HEK293 tox 39.8µM
CCOc1ccccc1CNC(=O)c1c(C)noc1-c1ccc2c(c1)OCO2	3T3 cytotox inconclusive, HEK293 tox inconclusive
O=C(c1ccoc1)N1CCCC(n2cc(-c3nc(-c4ccccc4)no3)nn2)C1 (stereo not given)	3T3 cytotox inconclusive, FLuc inh inconclusive, HEK293 tox 50.1µM, hNpr1 antagonist inconclusive
O=C(Cc1cccc(F)c1)NC1CCN(c2cc(-c3cccs3)[nH]n2)C1 (stereo not given)	3T3 cytotox inconclusive, HEK293 tox inconclusive, GPT2 inh inconclusive
COc1ccc(CN2Cc3[nH]cnc3C[C@H]2c2nc(-c3ccc(C)cc3)no2)cc1	3T3 cytotox 79.4µM, FLuc inh 39.8µM, HEK293 tox 100µM
CN(C)c1ccc(CN2CC[C@H](c3nc4ccc(C#N)cc4[nH]3)C2)cc1	3T3 cytotox inconclusive, HEK293 tox inconclusive
CC(C)c1ccc(C(=O)N(C)CC2CCOC2)cc1 (stereo not given)	none
O=C(c1cc2ccccc2[nH]1)N1CCC(c2noc(C3CC3)n2)C1 (stereo not given)	3T3 cytotox inconclusive, FLuc inh 28µM, HEK293 tox inconclusive, hNpr1 antagonist inconclusive
CC1=C[C@@H](CNCCN(C)C)[C@H](C(C)C)C[C@H]1Cc1nnc(-c2ccc(C)cc2)o1	3T3 cytotox 35µM, HEK293 tox 35µM
Cn1cccc1CN1CCC2(CC1)CC(=O)c1ccc(Cl)cc1O2	3T3 cytotox inconclusive, FLuc inh inconclusive, HEK293 tox 44.7µM
CCCc1nc(C(=O)NCC2CCN(Cc3ccc(C)o3)CC2)cs1	none
COc1cccc(-c2cnc3n[nH]c(-c4ccc5c(c4)OCO5)c3n2)c1	3T3 cytotox 50µM, HEK293 tox inconclusive
Cc1nn(-c2ccccc2)c2c1C(C(C)C)N(C1CCCN(C(=O)Cc3ccccn3)C1)C2=O (stereo not given)	HEK293 tox inconclusive (no result: FLuc inh, hNpr1 antagonist, GPT2 inh)
COc1cccc(-c2cc3c(=O)n(CCNC(=O)c4cc(F)cc(F)c4)ccn3n2)c1	3T3 cytotox inconclusive, HEK293 tox inconclusive
COc1cccc(NC(=O)N[C@H]2CCN(C(=O)c3cnccn3)[C@@H]2C(=O)N[C@@H](Cc2cccs2)C(N)=O)c1	none
COc1ccc(CNC(=O)C2CCCN(Cc3cccc(-c4cccs4)c3)C2)cc1 (stereo not given)	3T3 cytotox inconclusive, HEK293 tox inconclusive (no result: FLuc inh, hNpr1 antagonist)
CN(C)c1cccc(C(=O)N2CCN(c3cc(-c4ccc(Cl)cc4)[nH]n3)CC2)c1	3T3 cytotox inconclusive, FLuc inh 28.2µM, HEK293 tox inconclusive
O=C(OCc1ccccc1)N1CCOCC12CCN(Cc1ccc(O)cc1)CC2	3T3 cytotox 79.4µM, HEK293 tox inconclusive
CCCCOC(=O)N1C[C@@H](CO)[C@@H]2Oc3c(C)cccc3[C@@H]21	3T3 cytotox 39.8µM, HEK293 tox inconclusive (no result: FLuc inh, hNpr1 antagonist, GPT2 inh)
COc1ccc(NC(=O)c2cc(-c3ccccc3C(F)(F)F)nc3c2cnn3C)cc1OC	3T3 cytotox inconclusive, HEK293 tox 32µM (no result: FLuc inh, hNpr1 antagonist, GPT2 inh)
COCC(=O)NC1CCCc2c1[nH]c1c(Cl)cccc21 (stereo not given)	HEK293 tox inconclusive
COc1cccc(-c2cn3cc(C(=O)N4CCN(C)CC4)nc3s2)c1	3T3 cytotox inconclusive (no result: FLuc inh, hNpr1 antagonist)
COc1ccc(C(=O)N[C@@H]2CN(C(=O)Nc3ccccc3)CCC[C@H]2O)cc1	3T3 cytotox inconclusive, HEK293 tox inconclusive

From PubChem
